# Results: the supplement of paper PMC4466140
# Tests used:
# Experiment in all cases: SPOT peptide array binding signal intensity (averaged, normalized) (arbitrary units (background-subtracted, floor 0; scale differs between SH3 domains)); higher = stronger binding of the SH3 domain to the peptide
# [1] = target: AgAbp1
# Procedure, shortened: (§1)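 Binding signal is given in arbitrary units that differ between domains and is the normalized, background-subtracted spot intensity averaged across replicates. Each GST-SH3 fusion from one of four yeast species was made in E. coli BL21(DE3), purified on glutathione Sepharose and incubated at 10 μg/ml overnight at 4°C on cellulose-bound synthetic 15-mer peptides in which cysteines were replaced by serines. Detection used anti-GST antibody, an HRP anti-mouse secondary and luminol, followed by imaging and Genespotter quantification.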
# [2] = target: AgBbc1
# Procedure, shortened: as §1
# [3] = target: AgBem1-D1
# Procedure, shortened: as §1
# [4] = target: AgBzz1-D1
# Procedure, shortened: as §1
# [5] = target: AgBzz1-D2
# Procedure, shortened: as §1
# [6] = target: AgCyk3
# Procedure, shortened: as §1
# [7] = target: AgFus1
# Procedure, shortened: as §1
# [8] = target: AgHof1
# Procedure, shortened: as §1
# [9] = target: AgHse1
# Procedure, shortened: as §1
# [10] = target: AgLsb1
# Procedure, shortened: as §1
# [11] = target: AgLsb4
# Procedure, shortened: as §1
# [12] = target: AgMyo5
# Procedure, shortened: as §1
# [13] = target: AgNbp2
# Procedure, shortened: as §1
# [14] = target: AgRvs167
# Procedure, shortened: as §1
# [15] = target: AgSho1
# Procedure, shortened: as §1
# [16] = target: AgSla1-D1-D2
# Procedure, shortened: as §1
# [17] = target: AgSla1-D3
# Procedure, shortened: as §1
# [18] = target: CaAbp1-D1
# Procedure, shortened: as §1
# [19] = target: CaAbp1-D2
# Procedure, shortened: as §1
# [20] = target: CaBbc1
# Procedure, shortened: as §1
# [21] = target: CaBem1-D1
# Procedure, shortened: as §1
# [22] = target: CaBzz1-D1
# Procedure, shortened: as §1
# [23] = target: CaBzz1-D2
# Procedure, shortened: as §1
# [24] = target: CaCyk3
# Procedure, shortened: as §1
# [25] = target: CaFus1
# Procedure, shortened: as §1
# [26] = target: CaHof1
# Procedure, shortened: as §1
# [27] = target: CaHse1
# Procedure, shortened: as §1
# [28] = target: CaLsb1
# Procedure, shortened: as §1
# [29] = target: CaLsb4
# Procedure, shortened: as §1
# [30] = target: CaMyo5
# Procedure, shortened: as §1
# [31] = target: CaNbp2
# Procedure, shortened: as §1
# [32] = target: CaRvs167
# Procedure, shortened: as §1
# [33] = target: CaRvs167-3
# Procedure, shortened: as §1
# [34] = target: CaSho1
# Procedure, shortened: as §1
# [35] = target: CaSla1-D1-D2
# Procedure, shortened: as §1
# [36] = target: CaSla1-D3
# Procedure, shortened: as §1
# [37] = target: ScAbp1
# Procedure, shortened: as §1
# [38] = target: ScBbc1
# Procedure, shortened: as §1
# [39] = target: ScBem1-D1
# Procedure, shortened: as §1
# [40] = target: ScBzz1-D1
# Procedure, shortened: as §1
# [41] = target: ScBzz1-D2
# Procedure, shortened: as §1
# [42] = target: ScCyk3
# Procedure, shortened: as §1
# [43] = target: ScFus1
# Procedure, shortened: as §1
# [44] = target: ScHof1
# Procedure, shortened: as §1
# [45] = target: ScHse1
# Procedure, shortened: as §1
# [46] = target: ScLsb1
# Procedure, shortened: as §1
# [47] = target: ScLsb2
# Procedure, shortened: as §1
# [48] = target: ScLsb3
# Procedure, shortened: as §1
# [49] = target: ScLsb4
# Procedure, shortened: as §1
# [50] = target: ScMyo3
# Procedure, shortened: as §1
# [51] = target: ScMyo5
# Procedure, shortened: as §1
# [52] = target: ScNbp2
# Procedure, shortened: as §1
# [53] = target: ScPex13
# Procedure, shortened: as §1
# [54] = target: ScRvs167
# Procedure, shortened: as §1
# [55] = target: ScSho1
# Procedure, shortened: as §1
# [56] = target: ScSla1-D1-D2
# Procedure, shortened: as §1
# [57] = target: ScSla1-D3
# Procedure, shortened: as §1
# [58] = target: SpAbp1-D1
# Procedure, shortened: as §1
# [59] = target: SpBbc1
# Procedure, shortened: as §1
# [60] = target: SpBzz1-D1
# Procedure, shortened: as §1
# [61] = target: SpBzz1-D2
# Procedure, shortened: as §1
# [62] = target: SpCyk3
# Procedure, shortened: as §1
# [63] = target: SpHof1
# Procedure, shortened: as §1
# [64] = target: SpHof1-2
# Procedure, shortened: as §1
# [65] = target: SpHof1-3
# Procedure, shortened: as §1
# [66] = target: SpHse1
# Procedure, shortened: as §1
# [67] = target: SpLsb1
# Procedure, shortened: as §1
# [68] = target: SpLsb4
# Procedure, shortened: as §1
# [69] = target: SpMyo1
# Procedure, shortened: as §1
# [70] = target: SpNbp2
# Procedure, shortened: as §1
# [71] = target: SpPex13
# Procedure, shortened: as §1
# [72] = target: SpRvs167
# Procedure, shortened: as §1
# [73] = target: SpSla1-D1-D2
# Procedure, shortened: as §1
# [74] = target: SpSla1-D3
# Procedure, shortened: as §1
binder,measurement,setting,value
NNFYRPLLRSVLVLL,SPOT peptide array binding signal intensity,[1],≤ 0
same,SPOT peptide array binding signal intensity,[2],≤ 0
same,SPOT peptide array binding signal intensity,[3],8
same,SPOT peptide array binding signal intensity,[4],13
same,SPOT peptide array binding signal intensity,[5],18
same,SPOT peptide array binding signal intensity,[6],≤ 0
same,SPOT peptide array binding signal intensity,[7],246
same,SPOT peptide array binding signal intensity,[8],≤ 0
same,SPOT peptide array binding signal intensity,[9],722
same,SPOT peptide array binding signal intensity,[10],0.5
same,SPOT peptide array binding signal intensity,[11],10.5
same,SPOT peptide array binding signal intensity,[12],≤ 0
same,SPOT peptide array binding signal intensity,[13],6.5
same,SPOT peptide array binding signal intensity,[14],1
same,SPOT peptide array binding signal intensity,[15],14.5
same,SPOT peptide array binding signal intensity,[16],1
same,SPOT peptide array binding signal intensity,[17],2
same,SPOT peptide array binding signal intensity,[18],≤ 0
same,SPOT peptide array binding signal intensity,[19],≤ 0
same,SPOT peptide array binding signal intensity,[20],≤ 0
same,SPOT peptide array binding signal intensity,[21],≤ 0
same,SPOT peptide array binding signal intensity,[22],≤ 0
same,SPOT peptide array binding signal intensity,[23],1
same,SPOT peptide array binding signal intensity,[24],≤ 0
same,SPOT peptide array binding signal intensity,[25],2730
same,SPOT peptide array binding signal intensity,[26],0.75
same,SPOT peptide array binding signal intensity,[27],21.8
same,SPOT peptide array binding signal intensity,[28],≤ 0
same,SPOT peptide array binding signal intensity,[29],≤ 0
same,SPOT peptide array binding signal intensity,[30],≤ 0
same,SPOT peptide array binding signal intensity,[31],72.5
same,SPOT peptide array binding signal intensity,[32],3
same,SPOT peptide array binding signal intensity,[33],1
same,SPOT peptide array binding signal intensity,[34],80
same,SPOT peptide array binding signal intensity,[35],≤ 0
same,SPOT peptide array binding signal intensity,[36],≤ 0
same,SPOT peptide array binding signal intensity,[37],≤ 0
same,SPOT peptide array binding signal intensity,[38],0.75
same,SPOT peptide array binding signal intensity,[39],4
same,SPOT peptide array binding signal intensity,[40],19
same,SPOT peptide array binding signal intensity,[41],6
same,SPOT peptide array binding signal intensity,[42],57.5
same,SPOT peptide array binding signal intensity,[43],238
same,SPOT peptide array binding signal intensity,[44],1
same,SPOT peptide array binding signal intensity,[45],1040
same,SPOT peptide array binding signal intensity,[46],0.5
same,SPOT peptide array binding signal intensity,[47],1
same,SPOT peptide array binding signal intensity,[48],0.5
same,SPOT peptide array binding signal intensity,[49],≤ 0
same,SPOT peptide array binding signal intensity,[50],≤ 0
same,SPOT peptide array binding signal intensity,[51],≤ 0
same,SPOT peptide array binding signal intensity,[52],13
same,SPOT peptide array binding signal intensity,[53],0.25
same,SPOT peptide array binding signal intensity,[54],2.33
same,SPOT peptide array binding signal intensity,[55],350
same,SPOT peptide array binding signal intensity,[56],≤ 0
same,SPOT peptide array binding signal intensity,[57],0.5
same,SPOT peptide array binding signal intensity,[58],≤ 0
same,SPOT peptide array binding signal intensity,[59],≤ 0
same,SPOT peptide array binding signal intensity,[60],8
same,SPOT peptide array binding signal intensity,[61],0.5
same,SPOT peptide array binding signal intensity,[62],6.5
same,SPOT peptide array binding signal intensity,[63],3
same,SPOT peptide array binding signal intensity,[64],4
same,SPOT peptide array binding signal intensity,[65],366
same,SPOT peptide array binding signal intensity,[66],1050
same,SPOT peptide array binding signal intensity,[67],≤ 0
same,SPOT peptide array binding signal intensity,[68],≤ 0
same,SPOT peptide array binding signal intensity,[69],≤ 0
same,SPOT peptide array binding signal intensity,[70],0.5
same,SPOT peptide array binding signal intensity,[71],5.5
same,SPOT peptide array binding signal intensity,[72],0.667
same,SPOT peptide array binding signal intensity,[73],4
same,SPOT peptide array binding signal intensity,[74],≤ 0
